Outcome and AC50 data for 38 molecules are collected here from PubChem BioAssay (EPA / NIEHS).

Inconclusive results are not listed. Activity calls are given as the source filed them. How the source made its calls: active means hit-call score of the fitted dose curve at least 0.9, where 1 is the maximum; inconclusive means response in the unintended direction; inactive means score below 0.9.

Read-out in this assay: sulfotransferase (SULT2A), SULT2A1 (gene 6822)
The assay can be described thus: CLD_SULT2A_48hr: CellzDirect (CLD) Gene Expression Assay for sulfotransferase (SULT2A) at 48 hours (AID 2283710).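 Further: hits raise SULT2A1 transcript above the 0.2% DMSO vehicle baseline.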 The protocol:
CLD_48hr is a cell-based, multiplexed-readout assay that uses hepatocyte, a human liver primary cell, with measurements taken at 48 hours after chemical dosing in a 96-well plate.CLD_SULT2A_48hr is one of 16 assay component(s) measured or calculated from the CLD_48hr assay. It is designed to make measurements of mRNA induction, a form of inducible reporter, as detected with chemiluminescence signals by Quantitative Nuclease Protection Assay (qNPA) technology.Data from the assay component CLD_SULT2A_48hr was analyzed at the endpoint, CLD_SULT2A_48hr, in the positive analysis fitting direction relative to DMSO as the negative control and baseline of activity. Using a type of inducible reporter, gain-of-signal activity can be used to understand changes in the reporter gene as they relate to the gene SULT2A1. Furthermore, this assay endpoint can be referred to as a primary readout. To generalize the intended target to other relatable targets, this assay endpoint is annotated to the transferase intended target family, where subfamily is sulfotransferase.
Human hepatocyte cultures were treated daily for two consecutive days with fresh dosing solutions containing appropriate concentrations of the 320 ToxCast chemicals (chemical identities were blinded to CellzDirect and other ToxCast collaborators), vehicle control (0.2% DMSO), and positive control inducers as summarized in Table 1. Due to the large number of treatment groups and chemicals examined, the ToxCast chemicals were divided into two groups (spanning two independent cultures of hepatocytes from separate donor preparations (Hu778: ToxCast plates 1 and 2; Hu776: ToxCast plates 3 and 4). Each preparation of human hepatocyte cultures was treated with respective vehicle control, medium only control, set of six positive controls/reference chemicals for the five hepatic receptor pathways, and a subset of eight of the ToxCast chemicals (indoxacarb, pyrithiobac-sodium, norflurazon, cyhalofop-butyl, methomyl, thiram, acetochlor, and propiconazole). These replicate data, coupled with internal replicates designed within the blinded ToxCast chemical library, provided additional data to evaluate interindividual differences between hepatocyte preparations and their potential impact on chemical profiles.Cell morphology and integrity were evaluated using phase-contrast microscopy as an indicator of hepatocyte cell health (Tyson & Green, 1987). Cultures for each treatment group (i.e., media, vehicle [0.2% DMSO], positive control inducers [multiple concentrations], and the ToxCast chemicals [multiple concentrations]) were observed and cell morphology was assessed relative to vehicle control cultures at each harvest time point (0, 6, 24, or 48 h). […] Images were evaluated at the conclusion of the study to assess changes in cell integrity and account for the effects of chemical exposure on uncharacteristic changes in concentration-dependent gene expression profiles. The results from these determinations of apparent cytotoxicity were annotated (yes/no) alongside the corresponding qNPA data for reference.At the conclusion of each treatment period, hepatocyte cultures (96-well) were washed with 1 volume of HBSS, lysed by addition of 25 ul ArrayPlate lysis buffer (HTG, Tucson, AZ), and 70 ul/well of Denaturation Oil, denatured by incubation at 95C for 10 min, and frozen at approximately -70C until analysis by nuclease protection assay (qNPA) (Roberts et al., 2007). For qNPA analysis, cell lysates were thawed at 50C for approximately 30 min, qNPA probes were added, and samples were incubated at 95C for 10 min to begin the detection process by denaturing the target RNA, dissociating the duplexes and secondary structure hybridization. At the conclusion of the hybridization period, S1 nuclease reagent was added to each sample to digest all nonprotected nucleotides at 50C for 60-90 min. […]
For the molecule `O=S(=O)(O)C(F)(F)C(F)(F)C(F)(F)C(F)(F)C(F)(F)C(F)(F)C(F)(F)C(F)(F)F`, the result was inactive. For `COC(=O)c1ccccc1S(=O)(=O)NC(=O)Nc1nc(C)nc(OC)n1`, the molecule was called inactive. `O=C(O)CCCOc1ccc(Cl)cc1Cl`: the call was inactive. Still for that read-out and setting: as for `Cc1cc(C)nc(NC(=O)NS(=O)(=O)c2ccccc2C(=O)OC2COC2)n1`, the entry is “inactive”; as for `CCOC1Oc2ccc(OS(C)(=O)=O)cc2C1(C)C` (stereo not drawn), “inactive”; as for `CN1CSC(=S)N(C)C1`, “inactive”.

On to `O=[N+]([O-])c1c(Cl)c(Cl)c(Cl)c(Cl)c1Cl`, for which the molecule was called inactive. Consider `O=[N+]([O-])/N=C1\NCCN1Cc1ccc(Cl)nc1`, for which the result was inactive.

As to `Oc1cc(Cl)ccc1Oc1ccc(Cl)cc1Cl`, the molecule was called inactive. In the case of `CCc1ccc(C(=O)NN(C(=O)c2cc(C)cc(C)c2)C(C)(C)C)cc1`, the result was inactive. With `CCN(CC)C(=O)SCc1ccc(Cl)cc1`, the outcome was inactive. Take `O=C(Nc1ccccc1)Nc1cnns1`: the AC50 (usually the concentration at which the activity in the assay is half-maximal) is 6.28 µM (active). Still for that read-out and setting: as for `CC1(c2ccc(Oc3ccccc3)cc2)OC(=O)N(Nc2ccccc2)C1=O` (stereo not drawn), the figure is 1.89 µM (active). For the molecule `Cc1[nH]c(=O)n(C(C)(C)C)c(=O)c1Cl`, the call was inactive. `CCC(C)(NC(=O)c1cc(Cl)c(C)c(Cl)c1)C(=O)CCl` (stereo not drawn): the call was inactive. Still for that read-out and setting: as for `CNC(=O)Oc1ccccc1OC(C)C`, the entry is “inactive”; as for `CCS(=O)(=O)c1cccnc1S(=O)(=O)NC(=O)Nc1nc(OC)cc(OC)n1`, “inactive”. In the case of `COc1nn(CSP(=S)(OC)OC)c(=O)s1`, the call was inactive.

Consider `CC(C)(C)C(O)C(Oc1ccc(Cl)cc1)n1cncn1` (stereo not drawn), for which the AC50 was 7.18 µM (active).

Turning to `COc1cc(OC)nc(NC(=O)NS(=O)(=O)c2cc(NC=O)ccc2C(=O)N(C)C)n1`, the molecule was called inactive.

Take `Clc1ccccc1-c1nnc(-c2ccccc2Cl)nn1`: the molecule was classed as inactive. For the molecule `COP(=O)(OC)OC=C(Cl)Cl`, the call was inactive.

On to `O=C(NC(=O)c1c(F)cccc1F)Nc1ccc(OC(F)(F)C(F)OC(F)(F)F)c(Cl)c1` (stereo not drawn), for which the outcome was inactive. In the case of `CCC(C)Nc1c([N+](=O)[O-])cc(C(C)(C)C)cc1[N+](=O)[O-]` (stereo not drawn), the AC50 was 1.14 µM (active). Regarding `COP(=S)(OC)Oc1ccc([N+](=O)[O-])cc1`, the result was inactive. As for `CC(C)(C)C(O)/C(=C\c1ccc(Cl)cc1Cl)n1cncn1` (stereo not drawn), the molecule was called inactive. As for `C[C@H]1[C@H](c2ccc(Cl)cc2)SC(=O)N1C(=O)NC1CCCCC1`, the molecule was called inactive. Still for that read-out and setting: the result for `CC(C)N(C(=O)COc1nnc(C(F)(F)F)s1)c1ccc(F)cc1` reads “inactive”; that for `CC1(C)C(C=C(Cl)Cl)C1C(=O)OC(C#N)c1ccc(F)c(Oc2ccccc2)c1` (stereo not drawn), “inactive”. Turning to `O=S1OCC2C(CO1)C1(Cl)C(Cl)=C(Cl)C2(Cl)C1(Cl)Cl` (stereo not drawn), the molecule was called inactive. As to `COC(=O)c1ccccc1S(=O)(=O)NC(=O)N(C)c1nc(C)nc(OC)n1`, the molecule was called inactive. As for `CNC(=O)/C=C(\C)OP(=O)(OC)OC`, the outcome was inactive.

Consider `N#Cc1c(Cl)c(Cl)c(Cl)c(C#N)c1Cl`, for which the result was inactive. `C#CCN1C(=O)COc2cc(F)c(N3C(=O)C4=C(CCCC4)C3=O)cc21`: the concentration at half-maximal activity (AC50) is 3.49 µM (active). Take `O=C(O)C(F)(F)C(F)(F)C(F)(F)C(F)(F)C(F)(F)C(F)(F)C(F)(F)F`: the result was inactive. For the molecule `Oc1ccc(Cl)cc1Cc1ccccc1`, the molecule was classed as inactive. Take `CCC(C)(C)C(=O)OC1=C(c2ccc(Cl)cc2Cl)C(=O)OC12CCCCC2`: the molecule was called inactive. Turning to `CCCN(CCC)c1c([N+](=O)[O-])cc(C(F)(F)F)cc1[N+](=O)[O-]`, the call was inactive.
